{
  "source": "PubChem BioAssay (Tox21)",
  "note": "The source made the active and inactive calls. Where a call stands in place of a potency, no number is given. The call rests on the fitted dose curve; in most records, active means well fitted curve in the direction sought with a large enough effect in the repeat runs; inconclusive means weak or mixed curves; inactive means flat fitted curve, though single readings scatter.",
  "data": [
    {"test": "qHTS assay to test for compound auto fluorescence at 460 nm (blue) in HepG2 cell free culture (AID 720685)", "settings": "Cell-free culture medium, blue autofluorescence 405/460 nm; series mostly up to 46 µM", "excerpt": "U.S. Tox21 Program National Center for Advancing Translational Sciences [NCATS] NIH Chemical Genomics Center [NCGC] U.S. Environmental Protection Agency [EPA] National Institutes of Environmental Health Sciences [NIEHS] National Toxicology Program [NTP] U.S. Food and Drug Administration [FDA] Tox21 Assay Overview: Compound auto fluorescence often interferes with screening of the compound library against various biological targets and signaling pathways. Some of these compounds may have fluorophoric properties. Such properties may interfere with the assay outputs resulting in false positives and/or negatives. To decrease such complications and ensure the compound activities are relevant in terms of biological response, the Tox21 10K compound library was screened for auto fluorescence. From the fluorophores used as reporter signals in our screening assays, the auto fluorescence equivalencies of compounds against three fluorophores have been evaluated: Triamterene, Fluorescein and Rose Bengal sodium for blue, green and red fluorescence, respectively. The fluorescence intensities were measured using Excitation/Emission wavelengths at 405/460nm, 485/535nm and 540/590nm for blue, green and red labels, respectively. This assay includes the blue fluorescence data.\nTox21 Assay Protocol Summary: 5 uL of culture medium (MEM containing 10% FBS) per well was dispensed into black wall/clear bottom 1536-well plates using a Multidrop Combi Dispenser (ThermoFisher Scientific, Waltham, MA). After 23 nL compound or DMSO vehicle was transferred into assay plate by a pintool work station (Kalypsys, San Diego, CA), fluorescence intensities in the assay plates were measured by an Envision (PerkinElmer, Shelton, CT) plate reader using three labels for measuring blue, green and red fluorescence at […] 460, 535 and 590nm respectively.", "values": [
      {"molecule": "COC(=O)C[C@](O)(CCCC(C)(C)O)C(=O)O[C@@H]1C(OC)=CC23CCCN2CCc2cc4c(cc2[C@H]13)OCO4", "note": "(stereo not given in full)", "Potency": "inactive"},
      {"molecule": "NC(=O)[C@@H]1C[C@]2(NC(=O)NC2=O)c2cc(F)ccc2O1", "Potency": "inactive"},
      {"molecule": "COc1ccc(/C=C/C(=O)Nc2ccccc2C(=O)O)cc1OC", "Potency": "inactive"},
      {"molecule": "C[C@@H]1C(=O)NC2=Nc3cccc(Cl)c3CN21", "Potency": "inactive"},
      {"molecule": "Nc1ccc(N)c([N+](=O)[O-])c1", "Potency": "inactive"},
      {"molecule": "CCCn1c(=O)[nH]c(=O)c2[nH]cnc21", "Potency": "inactive"},
      {"molecule": "c1ccc(-n2cnnn2)cc1", "Potency": "inactive"},
      {"molecule": "CNCCC=C1c2ccccc2CCc2ccccc21", "Potency": "inactive"},
      {"molecule": "CO/N=C(\\C(=O)N[C@@H]1C(=O)N2C(C(=O)O)=C(CSc3nc(C)c(CC(=O)O)s3)CS[C@H]12)c1csc(N)n1", "Potency": "inactive"},
      {"molecule": "CC(C)c1ncc([N+](=O)[O-])n1C", "Potency": "inactive"},
      {"molecule": "COc1cc([C@@H]2c3cc4c(cc3[C@@H](O[C@@H]3O[C@@H]5CO[C@@H](C)O[C@H]5[C@H](O)[C@H]3O)[C@H]3COC(=O)[C@H]23)OCO4)cc(OC)c1O", "Potency": "inactive"},
      {"molecule": "CC(C)=CCC/C(C)=C/CC/C(C)=C/CC/C(C)=C/CC1=C(C)C(=O)c2ccccc2C1=O", "Potency": "inactive"},
      {"molecule": "COc1cc2c(cc1O)CCN[C@]21CS[C@@H]2c3c(OC(C)=O)c(C)c4c(c3[C@H](COC1=O)N1[C@@H]2[C@H]2c3c(cc(C)c(OC)c3O)C[C@@H]([C@@H]1O)N2C)OCO4", "Potency": "inactive"},
      {"molecule": "CCN(CC)CC#CCOC(=O)C(O)(c1ccccc1)C1CCCCC1", "note": "(stereo not given)", "Potency": "inactive"},
      {"molecule": "Oc1ccc(Cl)cc1C1CCCC1", "Potency": "inactive"},
      {"molecule": "O=C(O)COc1ccccc1/C=N/NC(=O)c1ccncc1", "Potency": "inactive"},
      {"molecule": "Cc1cc(CC(C)CC(C)(C)C)n(O)c(=O)c1", "note": "(stereo not given) (tested in a mixture with another compound)", "Potency": "inactive"},
      {"molecule": "CC(=O)Nc1ccc(OC(C)=O)cc1", "Potency": "inactive"},
      {"molecule": "C[Se]CC[C@H](N)C(=O)O", "Potency": "inactive"},
      {"molecule": "O=C1c2c(O)cccc2[C@H]([C@@H]2O[C@H](CO)[C@@H](O)[C@H](O)[C@H]2O)c2cc(CO)cc(O)c21", "Potency": "inactive"},
      {"molecule": "CCCCCCCC[N+](C)(C)CCCCCCCC", "Potency": "inactive"},
      {"molecule": "C=C(Nc1ccc(OCC)cc1)Nc1ccc(OCC)cc1", "Potency": "inactive"},
      {"molecule": "CCN(CC)CCn1c(=O)c(Cc2ccc(OC)cc2)nc2ccccc21", "Potency": "inactive"},
      {"molecule": "CN1C(=O)C[C@@H](C(=O)N[C@@H](Cc2cnc[nH]2)C(=O)N2CCC[C@H]2C(N)=O)NC1=O", "Potency": "inactive"},
      {"molecule": "NC(=O)C1c2ccccc2CCc2ccccc21", "Potency": "inactive"},
      {"molecule": "COC(=O)[C@H]1[C@H]2C[C@H]3c4[nH]c5ccccc5c4CCN3C[C@H]2CC[C@@H]1O", "Potency": "inactive"},
      {"molecule": "COc1cccc(-c2ccc(/C=C\\CN3CCCCCC3)cc2Cl)c1", "Potency": "inactive"},
      {"molecule": "CC(C)(Oc1ccc(C2CCCc3ccccc32)cc1)C(=O)O", "note": "(stereo not given)", "Potency": "inactive"},
      {"molecule": "CC/C=C\\C/C=C\\C/C=C\\C/C=C\\C/C=C\\C/C=C\\CCC(=O)O", "Potency": "inactive"},
      {"molecule": "Cc1cc(F)ccc1-c1cc(N2CC[C@@H](O)[C@H]2CO)ncc1N(C)C(=O)C(C)(C)c1cc(C(F)(F)F)cc(C(F)(F)F)c1", "Potency": "inactive"},
      {"molecule": "CCCCCCCCCCCCCC(=O)OCC(COP(=O)([O-])OCC[N+](C)(C)C)OC(=O)CCCCCCCCCCCCC", "note": "(stereo not given)", "Potency": "inactive"},
      {"molecule": "CCN1CCCC1CNC(=O)c1cc(S(=O)(=O)CC)ccc1OC", "note": "(stereo not given)", "Potency": "inactive"},
      {"molecule": "CO[C@H]1C[C@H](O[C@H]2[C@H](C)[C@@H](O[C@@H]3O[C@H](C)C[C@H](N(C)C)[C@H]3O)[C@@H](C)C[C@]3(CO3)C(=O)[C@H](C)[C@@H](O)[C@@H](C)[C@@H](C)OC(=O)[C@@H]2C)O[C@@H](C)[C@@H]1O", "Potency": "inactive"},
      {"molecule": "O=C1CCCCCCCCCCCCCC1", "Potency": "inactive"},
      {"molecule": "CO/N=C(\\C(=O)N[C@@H]1C(=O)N2C(C(=O)O)=C(CSc3cnns3)CS[C@H]12)c1csc(N)n1", "Potency": "inactive"},
      {"molecule": "CCCCC[C@H](O)/C=C/[C@@H]1[C@@H](C/C=C\\CCCC(=O)O)[C@@H](O)C[C@H]1O", "Potency": "inactive"},
      {"molecule": "CN[C@H]1CC[C@@H](c2ccc(Cl)c(Cl)c2)c2ccc(S(N)(=O)=O)cc21", "Potency": "inactive"},
      {"molecule": "C[C@@H]1C[C@H]2[C@@H]3C[C@H](F)C4=CC(=O)C=C[C@]4(C)[C@@]3(Cl)[C@@H](O)C[C@]2(C)[C@H]1C(=O)COC(=O)C(C)(C)C", "Potency": "inactive"},
      {"molecule": "CCOC(=O)Cc1ccc(-c2ccccc2)cc1", "Potency": "inactive"},
      {"molecule": "O=C1CC[C@@H](C(=O)N[C@H]2C[C@@H]2c2ccccc2)N1", "Potency": "inactive"}
    ]}
  ]
}
